Source: the supplement of paper PMC12645437, “Orthogonal IMiD-Degron Pairs Induce Selective Protein Degradation in Cells” (ACS Chemical Biology, 2025)
Whole data set: some 8,300 sequences, median “log2 fold change of degron read counts, EGFP-low vs EGFP+ sorted cells (limma voom), compound-induced degradation” near -1.1, cut for the highest 2% near 3.2. Shown is part of a subset that was picked to be rich in the highest values.

T1: CRBN, Q96SW2
T1 chain: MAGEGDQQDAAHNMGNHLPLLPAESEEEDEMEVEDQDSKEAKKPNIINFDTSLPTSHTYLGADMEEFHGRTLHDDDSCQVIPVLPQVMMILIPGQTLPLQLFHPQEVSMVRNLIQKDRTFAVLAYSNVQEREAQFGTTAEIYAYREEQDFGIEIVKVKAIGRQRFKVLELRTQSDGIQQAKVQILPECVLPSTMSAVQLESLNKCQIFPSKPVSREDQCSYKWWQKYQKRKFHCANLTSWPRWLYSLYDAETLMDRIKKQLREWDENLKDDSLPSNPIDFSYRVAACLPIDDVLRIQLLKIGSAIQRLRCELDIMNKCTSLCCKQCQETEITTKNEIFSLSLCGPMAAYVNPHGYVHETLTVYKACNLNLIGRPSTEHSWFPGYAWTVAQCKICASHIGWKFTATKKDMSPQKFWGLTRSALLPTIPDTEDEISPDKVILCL

B1: 46F_47Y_49N_50I_52G_53A_54F_55F_67L_, Q9UKT9 (peptide)
chain: FYCNICGAFFTQKGNLLRHIKL
B2: 46F_47Y_49E_50Q_52G_53A_54E_55F_67L_, Q9UKT9 (peptide)
chain: FYCEQCGAEFTQKGNLLRHIKL
B3: 46F_47H_49P_50Q_52G_53A_54C_55F_67L_, Q9UKT9 (peptide)
chain: FHCPQCGACFTQKGNLLRHIKL
B4: 46F_47K_49P_50V_52G_53A_54A_55F_67L_, Q9UKT9 (peptide)
chain: FKCPVCGAAFTQKGNLLRHIKL
B5: 46F_47E_49E_50I_52G_53H_54P_55F_67L_, Q9UKT9 (peptide)
chain: FECEICGHPFTQKGNLLRHIKL
B6: 46F_47W_49P_50I_52G_53H_54K_55F_67L_, Q9UKT9 (peptide)
chain: FWCPICGHKFTQKGNLLRHIKL
B7: 46F_47F_49P_50I_52G_53R_54W_55F_67L_, Q9UKT9 (peptide)
chain: FFCPICGRWFTQKGNLLRHIKL
B8: 46F_47V_49E_50I_52G_53H_54P_55F_67L_, Q9UKT9 (peptide)
chain: FVCEICGHPFTQKGNLLRHIKL
B9: 46F_47I_49E_50I_52G_53A_54C_55F_67L_, Q9UKT9 (peptide)
chain: FICEICGACFTQKGNLLRHIKL
B10: 46F_47F_49E_50I_52G_53A_54C_55F_67L_, Q9UKT9 (peptide)
chain: FFCEICGACFTQKGNLLRHIKL
B11: 46F_47A_49E_50I_52G_53A_54C_55F_67L_, Q9UKT9 (peptide)
chain: FACEICGACFTQKGNLLRHIKL
B12: 46F_47W_49E_50I_52G_53A_54C_55F_67L_, Q9UKT9 (peptide)
chain: FWCEICGACFTQKGNLLRHIKL
B13: 46F_47N_49E_50I_52G_53A_54C_55F_67L_, Q9UKT9 (peptide)
chain: FNCEICGACFTQKGNLLRHIKL
B14: 46F_47H_49E_50I_52G_53A_54C_55F_67L_, Q9UKT9 (peptide)
chain: FHCEICGACFTQKGNLLRHIKL
B15: 46F_47L_49E_50I_52G_53A_54C_55F_67L_, Q9UKT9 (peptide)
chain: FLCEICGACFTQKGNLLRHIKL

Biological target: T1, CRBN, Q96SW2
Assay: log2 fold change of degron read counts, EGFP-low vs EGFP+ sorted cells (limma voom), compound-induced degradation; higher = more compound-induced degradation of the degron-EGFP fusion; degrons are variants of IKZF1/3 zinc finger 2; compound dose not given here
Settings: Jurkat, 18 h
Method: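 Pooled library of 8380 IKZF3 ZF2 degron mutants (positions 146-167 varied within the IKZF3 130-189 degron; only the varied core is printed, flanks not printed) fused to EGFP with IRES-mCherry, lentivirally expressed in Jurkat cells. mCherry+ cells were treated with one IMiD compound for 18 h (dose not stated) and FACS-sorted into EGFP-low and EGFP+ populations. Degron sequences were counted by NGS, and log2FC (EGFP-low vs EGFP+) was estimated by limma voom over 3 biological replicates.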

[1] = compound: compound 19 (5-tert-butyl-thalidomide)
[2] = compound: compound 22 (5-morpholino-thalidomide)
[3] = compound: compound 33 (diphenyl IMiD analogue)
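Further: pooled lentiviral library of zinc finger degron-EGFP fusions in mCherry-positive Jurkat cells, FACS-sorted after compound exposure, with degron abundance counted by next-generation sequencing.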

| Sequence | log2 fold change of degron read counts [1] | log2 fold change of degron read counts [2] | log2 fold change of degron read counts [3] | log2 fold change of degron read counts (compound: thalidomide) |
| --- | --- | --- | --- | --- |
| B1 | 1.22 | 1.41 | 0.651 | -0.835 |
| B2 | -0.252 | -0.709 | -0.311 | -2.41 |
| B3 | -0.735 | -0.785 | 0.174 | -1.82 |
| B4 | 1.7 | -0.2 | -1.11 | 0.798 |
| B5 | -2.97 | -3.81 | -1.95 | -1.68 |
| B6 | -0.246 | -0.231 | -0.673 | -0.717 |
| B7 | 1.04 | 1 | -0.146 | -0.692 |
| B8 | -1.95 | -1.66 | -1.45 | -0.105 |
| B9 | -0.122 | 2.02 | 2.45 | 2.64 |
| B10 | 3.78 | 3.84 | 2.33 | 1.61 |
| B11 | 3.71 | 2.6 | 1.54 | 0.745 |
| B12 | 3.85 | 3.79 | 2.77 | 1.16 |
| B13 | 2.72 | 0.812 | 0.513 | 0.0996 |
| B14 | 2.97 | 2.54 | 1.42 | 0.134 |
| B15 | 1.19 | -0.209 | 1.6 | 1.57 |
